Pf growth 96h = inhibits malaria parasite growth, 96 h; Potency, µM (series often up to 28.7 µM), for the others: top-dose activity change, negative = inhibition, actives largely listed as inhibitors; P. falciparum luciferase reporter growth, 96 h; 320,000 compounds, 6.9% hits; AID 504834; further: on the % scale 0 is the no-effect control and ±100 the full control effect
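Erythrocytes infected with luciferase-expressing P. falciparum were dispensed at 2% hematocrit and 0.05% parasitemia (final), then incubated with compounds 96 hours at 37 C in 5% CO2. Luminescence after detection reagent addition reported growth.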
SARS PLP yeast = blocks SARS-CoV papain-like protease in a yeast assay; S. cerevisiae expressing SARS-CoV PLpro, growth rescue; Potency, µM (series often up to 32.9 µM), without a hit: top-dose activity, positive = growth rescue, hits mostly activators; 330,000 compounds, 0.19% hits; calls by dose curve; further: 0% is about no effect; nearly all actives have a fitted effect of over 55% in size
Pf growth 48h = P. falciparum growth inhibition at 48 hours (one generation). P. falciparum luciferase growth in erythrocytes, 48 h. Potency, µM (highest dose often 28.7 µM), for inactives: at the highest dose activity change, negative = inhibition, actives largely listed as inhibitors. 310,000 compounds, 5.9% hits; further: on the % scale 0 is the no-effect control and ±100 the full control effect
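Luciferase-expressing parasites in RBCs, 2% Hct / 0.1% parasitemia final; RPMI 1640 + 0.5% Albumax; 37 C, 5% CO2, one generation; luminescence read-out, lower signal = inhibition.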
NS1 function inh = inhibitors of influenza NS1 protein function; Potency, µM (highest dose often 46.1 µM), without a hit: at the top dose activity, positive = more growth; 270,000 compounds, 0.4% hits; AID 2326; calls by dose curve; further: actives are rising curves; nearly all actives have a fitted effect of over 50% in size
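OD600 was taken as the measure of yeast growth restored by compound in an NS1-expressing S. cerevisiae strain. Cells had been washed out of glucose medium and diluted 1:100 into galactose -URA medium, pH 6.0.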
* hit, by the source's call; ? = inconclusive; / = no result shown; [ ] = another dose, or the depositor's remark. This is a sample that favours compounds with a hit; in the whole collection about 10% have one here. Unless noted, the call rests on the fitted dose curve; in most records, active means well fitted inhibition curve with a large enough effect; inconclusive means small, poorly fitted or top-dose-only effect, or another doubt; inactive means no such curve, though single readings can be large or run the other way. Potency means the concentration at half of the fitted maximal effect.

SMILES	Pf growth 96h	SARS PLP yeast	Pf growth 48h	NS1 function inh
CC1CN(C(=O)c2ccc(Br)c(S(=O)(=O)N3CCOCC3)c2)CC(C)O1 (configuration not stated)	-28%	-3%	-27%	/
C/C(=N\NC(=O)Cn1nc(C)c([N+](=O)[O-])c1C)c1ccc(Cl)s1	-7%	0%	1%	5%
COc1ccc(-c2nc3ccccc3c(=O)n2CCOc2cccc(C)c2C)cc1	-19%	-4%	6%	-3%
Cn1cnc2c1c(=O)n(Cc1ccccc1)c(=O)n2C	-30%	-5%	/	-2%
CCN(CC)S(=O)(=O)c1ccc(N2CCOCC2)c(NC(=O)C2CCCC2)c1	12µM*	-3%	?	19%
CCC1=C(OC(=O)N(CC)CC)N2C(=O)OC(=NCc3ccccc3)[C@]2(C)[C@H]2C1=CC[C@H]1C(=O)N(c3ccccc3)C(=O)[C@H]12	8.3µM*	1%	7.4µM*	6%
COc1ccc(CCNC(=O)Cn2nc(C(=O)O)c3ccccc3c2=O)cc1OC	24%	-2%	28%	/
NC(=O)c1ccccc1C[C@H](C(=O)O)N1C(=O)c2ccc(C(=O)O)cc2C1=O	12%	1%	7%	/
Cc1ccc(S(=O)(=O)CC(=O)N2CCCCCC2)cc1	?	1%	14%	4%
CC(=O)NCCC(=O)Nc1cc(S(=O)(=O)N2CCOCC2)ccc1N1CCCC1	0%	1%	12µM*	/
COc1ccc(-c2cc(-c3cccs3)c(C#N)c(SCC(=O)NCc3ccccc3OC)n2)cc1	10µM*	4%	2.3µM*	-6%
c1coc(Cn2c(-c3ccco3)nc3ccccc32)c1	-1%[5.75 µM]	-3%	39%	-150%
OC(c1cc(C(F)(F)F)nc2c(C(F)(F)F)cccc12)C1CCCCN1 (configuration not stated)	0.0037µM*	/	0.0093µM*	/
CC(OC(=O)C1CC(=O)N(Cc2ccccc2)C1)C(=O)Nc1cccc(C#N)c1 (configuration not stated)	6.6µM*	3%	0%	21%
COc1ccc(C2=CC(=O)C=CC2=O)cc1	10µM*	-5%	9.3µM*	-140%
COC(=O)c1cn(NC(=O)c2ccc(OC)c([N+](=O)[O-])c2)c(=O)c2ccccc12	?	0%	1%	/
CSc1ccc2c(c1)N(CCCN(C)C)c1ccccc1S2	/	/	/	-3%
Cc1nc2c(sc3nc(N4CCOCC4)c4c(c32)CC(C)(C)OC4)c(-c2ccc(Cl)cc2)c1C(=O)O	9.3µM*	0%	13µM*	?
CCOP(=O)(OCC)c1nc(/C=C/c2ccccc2)oc1NCc1ccccc1	44%	10%	12µM*	9%
COc1ccc(Cl)cc1NC(=O)Nc1cccc([N+](=O)[O-])c1C	-14%	-5%	?	-7%
N#CC[N+]1(Cc2ccccn2)CCCC1	/	/	/	-5%
COc1ccc(Cl)cc1NC(=O)N1CCN(c2ccccc2OC)CC1	?	-3%	6.6µM*	-2%
Cc1ccc(N2CC(C(=O)Nc3c4c(nn3C(C)(C)C)CS(=O)(=O)C4)CC2=O)cc1 (configuration not stated)	-25%	-1%	10%	2%
COc1cc(CCN)c(OC)c(OC)c1	/	/	/	0%
CCOc1ccc(-c2c(C)n(-c3ccc(OCC)cc3)c3[n+]2CCCCC3)cc1	?	-1%	0.41µM*	-58%
SMILES	Pf growth 96h	SARS PLP yeast	Pf growth 48h	NS1 function inh
COc1ccc(CCC(C)NCC2CCCCC2)cc1 (configuration not stated)	13µM*	-16%	?	-7%
CC(C)n1c(SCC(=O)Nc2ccccc2)nc2c1c(=O)[nH]c(=O)n2C	13µM*	0%	?	2%
Cc1ccc(C(=O)Nc2nc3n(n2)C(c2ccccc2)CC(=O)N3)cc1 (configuration not stated)	-1%	1%	34%	-4%
O=C(NNc1ccccc1Br)C(O)(c1cccc(C(F)(F)F)c1)c1cccc(C(F)(F)F)c1	2.3µM*	-5%	2.6µM*	1%
CC1Cc2ccccc2N1C(=O)CSc1nnc2c(n1)[nH]c1ccccc12 (configuration not stated)	?	10%	?	0%
CCCOc1ccc(N2C(=O)CC(N(CCc3ccc(OC)c(OC)c3)C(=S)Nc3ccccc3)C2=O)cc1 (configuration not stated)	?	-14%	2.1µM*	?
Cc1ccccc1C(=O)N1CCN(c2ccc(NC(=S)NC(=O)c3cccs3)cc2)CC1	-3%	0%	9.3µM*	?
C(=N\N1CCN(Cc2ccccc2)CC1)/c1ccccc1	15%	0%	28%	4%
COc1ccccc1C(CNc1nc(C(F)(F)F)nc2ccccc12)N(C)C (configuration not stated)	?	1%	?	-9%
COc1ccc(NC(=O)CN(C)C(=O)c2cc(S(=O)(=O)N(C)C)ccc2N2CCCC2)cc1	9%	/	-8%	/

Source: PubChem BioAssay
